# Shown are actives, neighbours in structure and some others; about 2.2% of the full set was active somewhere.
# NOD2-RIPK2 inh: blocks binding of human NOD2 to RIPK2; O43353; CHO BLA complementation NOD2-RIPK2, CCF4 ratio; inhibition, % at 4.98 µM; actives 0.38% (n = 360,000); AID 624267; in the data active means inhibition above about 21%;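 further: 0% = vehicle only and 100% = reference blocker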
# TLR9-MyD88 inh: inhibitors of human TLR9-MyD88 binding. Q9NR96+Q99836. CHO BLA complementation TLR9-MyD88, CCF4 FRET ratio. inhibition, % at 4.98 µM. actives 0.21% (n = 340,000);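 active means inhibition above the mean over all tested compounds plus 3 SD, cut at about 21% in these data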;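 further: 0% = DMSO only wells and 100% = clavulanate BLA inhibitor control wells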
# GRK2 inh: human GRK2 inhibition via aptamer displacement; bead flow cytometry, FAM-aptamer displacement from GRK2; inhibition of aptamer binding, % at 10 µM; actives 0.59% (n = 330,000);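 active means inhibition of aptamer binding above 40%, roughly 3 SD of noise, on plates passing a quality check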;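 further: median bead fluorescence of bound FAM aptamer so fluorescent compounds give negative values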
# ANO1 block: inhibitors of mouse TMEM16A calcium-activated chloride channel; Q8BHY3; HEK293 TMEM16A/YFP iodide influx fluorescence, ionomycin; normalized B-score (activity score, 25-100; higher = stronger inhibition) at 10 µM; actives 1.2% (n = 310,000); AID 588511;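 active means ratio plate-corrected score three or more library SD toward inhibition, starting fluorescence score within five deviations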;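 further: score derived from kinetic fluorescence span divided by baseline fluorescence per well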
# TLR4 MyD88 comp: inhibitors of human TLR4-MyD88 binding. actives 0.18% (n = 200,000). inhibition, % at 8.4 µM. O00206+Q99836. HeLa CL3-4 TLR4/MyD88 BLA complementation, FRET ratio. AID 861; in the data active means inhibition above about 25%;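 further: 0% = vehicle and 100% = reference inhibitor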
# ANO1 activ: activates or potentiates the mouse TMEM16A chloride channel; Q8BHY3; HEK293 TMEM16A/YFP-H148Q/I152L, iodide quench fluorescence; stronger effect = lower value; B-score at 10 µM; actives 0.3% (n = 340,000); AID 623877;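 active means fluorescence-ratio B-score plate-corrected deviation score at least 3 library SD below zero, with starting fluorescence score within 5 deviations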;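 further: channel opened by trigger with iodide after compound preincubation; score built on the fluorescence ratio of max minus min over baseline; more negative score means more quench and so TMEM16A activation or potentiation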
# Active calls of the source: *; i = inactive; . = no result given.
SMILES,NOD2-RIPK2 inh,TLR9-MyD88 inh,GRK2 inh,ANO1 block,TLR4 MyD88 comp,ANO1 activ
Cc1cc(Cl)c(C)c(S(=O)(=O)N2CCN(CC(=O)N3CCOCC3)CC2)c1Cl,-10.9,6.1,2.0,.,.,i
C/C=C\C(=O)Nc1cccc(C2=NOC3(C2)C[C@H](C(N)=O)N(C(=O)/C=C/CC)C3)c1 (stereo partly specified),1.4,2.9,1.0,i,.,i
O=[N+]([O-])c1cc(S(=O)(=O)Nc2cccc(C(F)(F)F)c2)ccc1-n1nnc2ccccc21,14.0,-3.1,0.0,100*,-15.1,i
O=C(NNC(=S)Nc1cccc2ccccc12)c1cccc(Br)c1,-3.4,-3.7,0.0,25*,-1.2,i
C=CCn1c(SCc2ccc(C(=O)O)cc2)nc2sc(C)c(C)c2c1=O,9.1,-3.8,0.0,i,.,i
CSc1ccc(NC(=O)NCCCN2CCN(c3ccccc3F)CC2)cc1,-9.2,-9.9,0.0,i,3.0,i
O=C(Nc1ccc(N2CCOCC2)cc1)c1ccc(COc2ccccc2)cc1,-7.8,0.3,0.0,i,.,i
N#CCC(=O)Nc1ccc(C(=O)OCC(=O)NC(=O)Cc2ccccc2)cc1,-12.6,3.9,2.0,i,.,i
Cc1ccsc1C=Nc1c(C)n(C)n(-c2ccccc2)c1=O,-12.7,3.3,9.0,i,9.2,i
O=C(COC(=O)c1ccccn1)Nc1ccc(S(=O)(=O)N2CCOCC2)cc1,-9.2,-1.4,0.0,25*,4.5,i
N#Cc1ccccc1S(=O)(=O)N1CCN(C(=O)CCc2ccccc2)CC1,-7.0,-4.7,0.0,.,.,i
CCCCCOc1ccc(Br)cc1CSC(=N)N,9.8,0.7,.,.,-6.2,-7.73*
O=C1NC[C@H](CCCCN2CCN(CC3CCCCC3)C(=O)C2=O)N(CCc2ccccc2)C1=O,-1.0,.,.,.,.,.
Clc1ccc(-c2csc(N3CCSCC3)n2)cc1,-8.4,-10.9,0.0,i,-10.4,i
CC1CCCCC1NC(=O)CSc1nnc(COc2ccc(Cl)cc2)o1 (stereo unspecified),-4.2,5.8,3.0,i,.,i
O=c1c2ccccc2nnn1Cc1ccc(F)cc1,-10.6,8.7,1.0,100*,-5.8,i
CCCCNC(=O)c1ccc2nc(CC)c(N(CC)CCOC)n2c1,-3.6,.,.,.,.,.
CCOC(=O)C1(CCc2ccccc2)CCN(Cc2ccc(O)cc2)CC1,-5.0,-4.7,0.0,i,12.3,i
COc1ccc(CCNS(=O)(=O)c2ccc(-n3cnnn3)c(OC)c2)cc1OC,1.9,-3.7,0.0,i,.,-31.1*
CC1(C)CC[C@]2(C(=O)O)CC[C@]3(C)C(=CC[C@@H]4[C@@]5(C)CC[C@H](O[C@@H]6O[C@H](C(=O)O)[C@@H](O)[C@H](O[C@@H]7OC[C@H](O)[C@H](O)[C@H]7O)[C@H]6O)C(C)(C)[C@@H]5CC[C@]43C)[C@@H]2C1,17.9,14.8,8.0,.,.,-16.9*
Cc1ccc2c(c1)C1C=CCC1C(C(=O)O)N2 (stereo unspecified),.,.,68.0*,i,-7.5,.
COc1ccc(CCC(=O)N2CCCc3ccccc32)cc1,-7.6,-6.1,2.0,i,.,i
C=CCn1c(C)cc(-c2csc(NC)n2)c1C,-1.3,1.3,.,.,-5.8,i
Cc1cccc(Sc2c(C=O)c3ccccc3n2C)c1,-6.5,-12.4,2.0,25*,4.1,i
CCOc1ccccc1C(=O)N1c2ccccc2Sc2ccccc21,7.2,-10.3,0.0,100*,-4.9,i
SMILES,NOD2-RIPK2 inh,TLR9-MyD88 inh,GRK2 inh,ANO1 block,TLR4 MyD88 comp,ANO1 activ
O=C(CCc1c[nH]c2ccccc12)NCC(=O)Nc1ccc(F)c(F)c1F,-7.3,0.0,0.0,i,1.4,-6.34*
O=C(NNc1c([N+](=O)[O-])cc(C(F)(F)F)cc1[N+](=O)[O-])c1ccco1,0.1,0.4,3.0,100*,.,i
c1ccc(OCCSc2nnnn2-c2ccccc2)cc1,-8.2,-7.0,1.0,i,2.6,i
CCC(=O)NC1=C(Cl)C(=O)C(NC(=O)CC)=C(Cl)C1=O,23.0*,11.0,.,.,.,i
C=CCn1c(CSCc2ccccc2)nnc1SCC(=O)N1CCN(c2ccccc2)CC1,2.3,-0.6,0.0,i,-12.5,i
CCCCCCCCCCS(=O)(=O)N/N=C/c1ccc([N+](=O)[O-])cc1,2.1,2.1,1.0,100*,-2.8,i
O=C(NCCC1=CCCCC1)c1ccc(Cl)c(S(=O)(=O)N2CCOCC2)c1,-1.9,6.4,0.0,i,-5.5,i
O=C(NCCc1ccccc1)C1Cc2c(-c3ccc(Cl)cc3)ccnc2O1 (stereo unspecified),7.5,.,.,.,.,.
O=C(CC[C@H]1O[C@@H](n2ccc(=O)[nH]c2=O)[C@H](O)[C@@H]1O)N[C@H](Cc1ccccc1)C(=O)NCc1cccs1,9.7,.,.,.,.,.
CCOC(=O)N1CCN(c2ccc(C(=O)c3cccc(F)c3)cc2)CC1,-5.5,-10.8,0.0,25*,1.6,i
O=C(NNc1c(F)c(F)cc(F)c1F)c1ccco1,10.0,-0.5,1.0,.,.,i
O=C(Nc1ccc(-c2nc3ccccc3s2)cc1)C1=COCCO1,-2.2,-4.2,48.0*,i,-12.0,i
CC(C)=CCC(C)(C)/C=N/NC(N)=O,1.2,-6.0,2.0,i,.,i
O=C(CCc1nnc(CCc2ccccc2)o1)NC(c1cccnc1)C(F)(F)F (stereo unspecified),3.2,-4.0,0.0,i,.,i
O=C(NCCC1=CCCCC1)c1ccc(Cl)c(S(=O)(=O)N2CCCCC2)c1,-13.6,-3.5,2.0,25*,.,i
Cn1c(CNC(=O)OC(C)(C)C)nnc1SCC(=O)N1CCOCC1,-17.9,2.0,3.0,i,.,i
COc1cccc(N=Nc2c(=O)[nH]n3c(=O)cc(C)[nH]c23)c1,4.5,9.6,5.0,i,-14.1,-20.7*
O=C(CN1CCN(S(=O)(=O)c2ccccc2)CC1)NC(=O)NCc1ccccc1,-4.9,-1.4,0.0,i,-3.9,-10.5*
Cc1ccc(-c2nn(CC(=O)NCc3cc(-c4nn(C)c(=O)c5ccccc45)ccc3C)c(=O)c3ccccc23)cc1,2.5,-16.5,0.0,i,-2.6,-7.78*
O=C1NC[C@H](CCCCN2C[C@H](Cc3ccc(O)cc3)N(CCc3ccccc3)C(=O)C2=O)N(CCC2CCCCC2)C1=O,-12.5,.,.,.,.,.
CC[n+]1c(/C=C/N(C)c2ccccc2)n(-c2ccccc2)c2ccc(-c3nc4ccccc4s3)cc21,31.4*,16.7,0.0,i,.,i
Nc1nonc1C(=O)NCCNCc1cc(Br)ccc1OCc1ccccc1F,-1.5,-8.6,0.0,100*,9.4,i
